Compound activity: PubChem, several laboratories
The entries come from a sample that favours hits as a whole.
GIRK2 activator = activators of NPY4-receptor-primed GIRK2 channels, summary, cell-based, HEK293, thallium flux. HEK293 GIRK2/NPY4 cells, thallium flux fluorescence. AID 1259324, 2017. activation (% efficacy), % for hits at 75 µM. 34,000 tested, under 10 active;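 active = primary screen hit, no activity in plain HEK293 cells, and in GIRK2-only cells above 5% efficacy rising with concentration; inactive = the rest, including fluorescent compounds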;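 note: efficacy is normalized control-subtracted fluorescence 15 s after thallium addition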
Target sequence (P48051 whole entry, looked up): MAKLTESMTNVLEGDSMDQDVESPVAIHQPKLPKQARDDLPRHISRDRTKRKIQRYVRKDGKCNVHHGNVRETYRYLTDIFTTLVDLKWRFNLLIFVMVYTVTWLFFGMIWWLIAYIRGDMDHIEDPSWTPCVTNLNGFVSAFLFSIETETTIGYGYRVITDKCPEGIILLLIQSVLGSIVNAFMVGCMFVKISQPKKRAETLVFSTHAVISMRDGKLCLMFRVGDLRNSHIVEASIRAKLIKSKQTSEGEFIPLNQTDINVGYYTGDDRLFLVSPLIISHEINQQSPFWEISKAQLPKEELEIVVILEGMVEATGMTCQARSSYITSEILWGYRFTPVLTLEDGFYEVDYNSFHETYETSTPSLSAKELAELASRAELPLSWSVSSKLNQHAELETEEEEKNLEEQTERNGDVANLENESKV
GluA2 TARP mod = modulators of GluA2-stargazin AMPA receptor complexes, primary screen, cell-based, membrane potential dye. 40,000 tested, 3.5% active. calls only at 30 µM. Voltage-dependent calcium channel gamma-2 subunit (Mus musculus) + Glutamate receptor 2 …. AID 1259245, 2017. HEK293 GluA2+stargazin, membrane potential dye (FDSS), glutamate EC50; hits were called plate by plate, in both directions;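 active = any of four per-well response measures lying three or more SD from its plate-wide compound average, in either direction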
Large screens that a line does not name were inactive.

O=C(Cn1cnc(-c2ccccc2)cc1=O)Nc1cc(Cl)ccc1O	none
CCOC(=O)N1CCc2c(sc(NC(=O)c3ccnn3CC)c2C(=O)OC)C1	GluA2 TARP mod active
COc1cc(C(=O)Nc2nnc(-c3ccc(C)cc3C)o2)cc(OC)c1OC	none (no result: GIRK2 activator)
COc1ccccc1NC(=O)c1nn(-c2ccc(F)cc2)cc1OCc1ccccc1	GluA2 TARP mod active
COc1ccc(CC(=O)NCC2CCN(C(=O)c3cc4ccccc4o3)CC2)cc1OC	none
COc1ccc(NC(=O)Cn2nc(SC)c(S(=O)(=O)c3ccccc3)c2N)c(OC)c1	GluA2 TARP mod active (no result: GIRK2 activator)
CC1CC(C)CN(S(=O)(=O)c2ccc(C(=O)Nc3ccc4ncsc4c3)cc2)C1 (stereo not drawn)	GluA2 TARP mod active
CC(C)(C)NC(=O)NCCC1CCCCN1S(=O)(=O)c1ccccc1 (stereo not drawn)	GluA2 TARP mod active (no result: GIRK2 activator)
CCOC(=O)N1CCc2c(sc(NC(=O)c3ccn(C)n3)c2C(=O)OC)C1	GluA2 TARP mod active
COc1ccccc1NC(=O)CSc1ccc(-c2cc(OC)c(OC)c(OC)c2)nn1	none
O=S(=O)(c1ccc2c(c1)OCCO2)N1CCN(Cc2nnnn2-c2ccccc2)CC1	none
CCOC(=O)N1CCN(S(=O)(=O)CCCOc2ccc(F)cc2)CC1	none (no result: GluA2 TARP mod)
COc1ccc(Nc2cc(C)nc(NCCNC(=O)c3nccc(C)n3)n2)cc1	none (no result: GluA2 TARP mod)
Cn1c(=O)c2c(nc(NCc3ccccc3)n2CC(=O)N=Nc2c(O)[nH]c3ccccc23)n(C)c1=O	GluA2 TARP mod active (no result: GIRK2 activator)
Cc1c(C(=O)Nc2cccc(N3CCCC3=O)c2)cccc1[N+](=O)[O-]	GluA2 TARP mod active
CN1CCOc2ccc(NC(=O)c3ccno3)cc2C1=O	none
COc1cccc(OC)c1C(=O)NCC(c1cccs1)N1CCOCC1 (stereo not drawn)	none
CCOc1ccc(C(=O)Nc2nnc(Cc3cccs3)o2)cc1	none
Cn1c(=O)[nH]c(=O)c2c1nc(N1CCNCC1)n2CC(O)COc1ccc(Cl)cc1 (stereo not drawn)	GluA2 TARP mod active (no result: GIRK2 activator)
O=C(CSc1ccc(NC(=O)c2ccco2)nn1)Nc1ccc2c(c1)OCO2	none
CN(C)S(=O)(=O)c1ccc(C(=O)NCCn2ncc3c(N4CCCCCC4)ncnc32)cc1	none (no result: GIRK2 activator)
NC(=O)Cc1csc(NC(=O)COc2ccc3c(c2)C(=O)CC3)n1	GluA2 TARP mod active
COc1ccc(Nc2cc(C)nc(NCCNC(=O)c3cnccn3)n2)cc1	GluA2 TARP mod active
Cc1cccc(NC(=O)c2cc3c(=O)n(C)c(=O)n(C)c3s2)c1C	none
O=C(Cc1csc(SCc2cccc(Cl)c2)n1)NCC1CCCO1 (stereo not drawn)	none
CC1Cc2cc(-c3cc(CC(=O)NCC4CCCO4)no3)ccc2O1 (stereo not drawn)	none
COc1ccc(CCC(=O)N2CCC(c3ccsc3)CC2)cc1	GluA2 TARP mod active
CC(C)(C)N1CC(c2nc3ccccc3n2Cc2ccccc2Cl)CC1=O (stereo not drawn)	GluA2 TARP mod active (no result: GIRK2 activator)
CCCS(=O)(=O)N1CCCc2cc(NS(=O)(=O)c3cc(C)ccc3OC)ccc21	GluA2 TARP mod active (no result: GIRK2 activator)
COCCCNC(=O)CSc1nnc2c(=O)n(Cc3ccc(F)cc3)ccn12	none
O=c1nc(SCc2cccc([N+](=O)[O-])c2)c2c(n1CCCO)CCC2	none
COc1ccc(NC(=O)CSc2nnc(-c3ccccc3OC)n2N)cc1OC	none
Cc1ccccc1Cn1c(C2CC(=O)N(C(C)(C)C)C2)nc2ccccc21 (stereo not drawn)	GluA2 TARP mod active (no result: GIRK2 activator)
CN1CCN(C(CNS(=O)(=O)c2cc(F)ccc2F)c2cccn2C)CC1 (stereo not drawn)	none
CCSc1ccccc1C(=O)NC1CNC(=O)C1 (stereo not drawn)	none (no result: GIRK2 activator)
COc1ccc(-n2c(C)c(C)n3c4c(=O)n(CC(N)=O)c(=O)n(C)c4nc23)c(OC)c1	none (no result: GIRK2 activator)
COc1cc(C(=O)Nc2nnc(-c3cc(C)n(C)n3)o2)cc(OC)c1OC	GluA2 TARP mod active
CC(C)n1c(=O)c2nscc2n(CC(=O)Nc2ccc3c(c2)OCCO3)c1=O	none
O=C(Cn1c2c(c(=O)n(C3CCCCC3)c1=O)CCC2)Nc1nc2ccccc2s1	none
O=C(NCc1cccs1)C1CCCN(Cc2nc(-c3cccnc3)no2)C1 (stereo not drawn)	none
O=C(Nc1c2c(nn1-c1cccc(Cl)c1)CS(=O)C2)C1CCCCC1 (stereo not drawn)	GluA2 TARP mod active
O=C(NC(c1ccccc1)c1ccccc1)N1CCC(c2cccs2)CC1	none
C=CCn1c(=O)c2c(nc3n(-c4cc(OC)ccc4OC)c(-c4ccccc4)cn23)n(C)c1=O	none
Cc1ccc(S(=O)(=O)N2CCOC23CCN(C(=O)NCc2cccs2)CC3)cc1	none
Cc1[nH]c(=O)[nH]c(=O)c1CC(=O)NCCn1nc(-c2ccco2)ccc1=O	none
O=C(Nc1ccc(F)c(Cl)c1)N1CCC2(CC1)NC(=O)N(CCc1ccccc1)C2=O	GluA2 TARP mod active
O=S(=O)(c1cccc(Cl)c1)N1CCN(c2ccc(Nc3ccncc3)nn2)CC1	none
COc1ccccc1Cc1noc(C2CN(C(=O)c3cnc4ccccc4n3)C2)n1	none (no result: GluA2 TARP mod)
CCC(=O)Nc1ccc(SCC(=O)Nc2ccc(OC)c(OC)c2)nn1	none (no result: GluA2 TARP mod)
O=C(Nc1ccc(O)c(-c2nc3ccccc3s2)c1)c1ccno1	none
CSCCn1c(=NC(=O)c2ccn(C)n2)sc2cc3c(cc21)OCCO3	GluA2 TARP mod active
O=C(Cc1cccs1)NCC1COC2(CCCCC2)O1 (stereo not drawn)	none (no result: GluA2 TARP mod)
O=C1NC2=C(C(=O)N(CC3CCCO3)C2)C(c2ccccc2F)N1 (stereo not drawn)	none
COc1cccc(-n2nnc3c(N4CCN(C(=O)c5ccccc5SC(F)F)CC4)ncnc32)c1	none (no result: GIRK2 activator)
CCN(CC)C(=O)Oc1ccc2c(c1)O/C(=C\c1ccc(OC)c(OC)c1)C2=O	none (no result: GIRK2 activator)
Cn1c(=O)c2cc(C(=O)NCC3CCCO3)sc2n(C)c1=O (stereo not drawn)	none
CC(O)CNC(=O)c1cc2c(=O)n(C)c(=O)n(C)c2s1 (stereo not drawn)	none
CN1C(=O)Cc2cc(NC(=O)c3ccno3)ccc21	GluA2 TARP mod active
Cc1cc(C)c(C)c(OCC(O)CN2C(C)(C)CC(O)CC2(C)C)c1 (stereo not drawn)	GluA2 TARP mod active
COc1ccc(OC)c(-c2csc(NC(=O)c3ccc(SC(C)C)cc3)n2)c1	none
COc1ccc(CNC(=O)c2sccc2S(=O)(=O)N2CCN(c3ccccc3F)CC2)cc1	none (no result: GluA2 TARP mod)
CCOc1ccc2ccccc2c1C(=O)NCC(c1cccs1)N(C)C (stereo not drawn)	GluA2 TARP mod active
COCc1c(C(=O)NC2CCCC2)nnn1-c1ccc(C)cc1	GluA2 TARP mod active
NC(=O)C1CCN(C(=O)c2csc(Nc3ccc(OC(F)F)cc3)n2)CC1	none
CCCC(=O)N(CCN1CCOCC1)c1nc2c(OC)ccc(OC)c2s1	GluA2 TARP mod active (no result: GIRK2 activator)
COC(=O)COc1ccc2c(c1)O/C(=C\c1ccccc1OC)C2=O	none (no result: GIRK2 activator)
O=C(c1csc(Nc2ccc(OC(F)F)cc2)n1)N1CCCC1	GluA2 TARP mod active
COC(=O)Cn1c(=O)c2c(nc3n(-c4ccc(C)cc4C)c(C)c(C)n23)n(C)c1=O	none
CC1(C)N=C(SCC(=O)Nc2ccc(F)cc2F)C(c2ccccc2)=N1	none
CCCNC(=O)CSc1nnc(-c2cn(C)nc2OC)n1C	none
CCCc1c(C(=O)NCCO)nnn1-c1ccc(C)cc1	none
